Measured values from PubChem BioAssay (NCATS).
Records with an inconclusive call do not appear. Active and inactive are the calls of the source. The call rests on the fitted dose curve; in most records, active means well fitted curve in the direction sought with a large enough effect; inconclusive means small, poorly fitted or top-dose-only effect, or another doubt; inactive means no such curve, though single readings can be large; an effect the other way counts as inactive or inconclusive.

Assays:
[1] = Quantitative High-Throughput drug screen in 47 multiple myeloma cell lines against the NCATS MIPE library collection: NCIH929_DSMZ cell viability assay (AID 1918978); further: nearly all actives have a fitted effect of over 35% in size
Method in brief: (§1)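 500 cells/well; MIPE 4.0 drugs pin-transferred; 48 h, 37C, 5% CO2. CellTiter-Glo, 5 min RT, luminescence. Controls: DMSO 100%, media 0%.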

[2] = Quantitative High-Throughput drug screen in 47 multiple myeloma cell lines against the NCATS MIPE library collection: OCIMY1_PLB cell viability assay (AID 1918979); further: nearly all actives have a fitted effect of over 35% in size;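 on viability: 100% = DMSO-only wells and 0% = cell-free media-only wells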
Method in brief: as §1

[3] = Quantitative High-Throughput drug screen in 47 multiple myeloma cell lines against the NCATS MIPE library collection: MM1S_ATCC cell viability assay (AID 1918980); further: nearly all actives have a fitted effect of over 45% in size
Method in brief: as §1

[4] = Quantitative High-Throughput drug screen in 47 multiple myeloma cell lines against the NCATS MIPE library collection: LP1_DSMZ cell viability assay (AID 1918982); further: nearly all actives have a fitted effect of over 35% in size
Method in brief: as §1

[5] = Quantitative High-Throughput drug screen in 47 multiple myeloma cell lines against the NCATS MIPE library collection: L363_DSMZ cell viability assay (AID 1918984); further: nearly all actives have a fitted effect of over 40% in size
Method in brief: as §1

[6] = Quantitative High-Throughput drug screen in 47 multiple myeloma cell lines against the NCATS MIPE library collection: OCIMY5_PLB cell viability assay (AID 1918988); further: nearly all actives have a fitted effect of over 65% in size
Method in brief: as §1

[7] = Quantitative High-Throughput drug screen in 47 multiple myeloma cell lines against the NCATS MIPE library collection: U266_ATCC cell viability assay (AID 1919864); further: nearly all actives have a fitted effect of over 35% in size;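 on viability (% of DMSO control): 0% = media-only wells without cells and 100% = DMSO-only wells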
Method in brief: as §1

[8] = Quantitative High-Throughput drug screen in 47 multiple myeloma cell lines against the NCATS MIPE library collection: XG6_PLB cell viability assay (AID 1919865); further: nearly all actives have a fitted effect of over 40% in size
Method in brief: as §1

[9] = Quantitative High-Throughput drug screen in 47 multiple myeloma cell lines against the NCATS MIPE library collection: XG1_PLB cell viability assay (AID 1919866); further: nearly all actives have a fitted effect of over 35% in size
Method in brief: as §1

[10] = Quantitative High-Throughput drug screen in 47 multiple myeloma cell lines against the NCATS MIPE library collection: VP6_DJ cell viability assay (AID 1919867); further: nearly all actives have a fitted effect of over 40% in size
Method in brief: as §1

[11] = Quantitative High-Throughput drug screen in 47 multiple myeloma cell lines against the NCATS MIPE library collection: UTMC2_PLB cell viability assay (AID 1919868); conditions: CellTiter-Glo ATP luminescence, 48 h; viability (% of DMSO control): at 45.8 µM (top of the series); further: nearly all actives have a fitted effect of over 55% in size;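 on viability (% of DMSO control): 100% = DMSO-only wells and 0% = media-only wells without cells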
Method in brief: as §1

[12] = Quantitative High-Throughput drug screen in 47 multiple myeloma cell lines against the NCATS MIPE library collection: PE2_PLB cell viability assay (AID 1919869); further: nearly all actives have a fitted effect of over 35% in size
Method in brief: as §1

[13] = Quantitative High-Throughput drug screen in 47 multiple myeloma cell lines against the NCATS MIPE library collection: RPMI8226_ATCC cell viability assay (AID 1919871); further: nearly all actives have a fitted effect of over 30% in size
Method in brief: as §1

[14] = Quantitative High-Throughput drug screen in 47 multiple myeloma cell lines against the NCATS MIPE library collection: KMS28PE_JCRB cell viability assay (AID 1918983); further: nearly all actives have a fitted effect of over 35% in size
Method in brief: as §1

[15] = Quantitative High-Throughput drug screen in 47 multiple myeloma cell lines against the NCATS MIPE library collection: KMS34_JCRB cell viability assay (AID 1918985); further: nearly all actives have a fitted effect of over 40% in size
Method in brief: as §1

[16] = Quantitative High-Throughput drug screen in 47 multiple myeloma cell lines against the NCATS MIPE library collection: OPM1_PLB cell viability assay (AID 1918989); further: nearly all actives have a fitted effect of over 40% in size
Method in brief: as §1

[17] = Quantitative High-Throughput drug screen in 47 multiple myeloma cell lines against the NCATS MIPE library collection: SKMM1_PLB cell viability assay (AID 1919863); conditions: SKMM1 myeloma viability, CellTiter-Glo ATP, 48 h; viability: stronger effect = lower value; further: nearly all actives have a fitted effect of over 35% in size
Method in brief: as §1

[18] = Quantitative High-Throughput drug screen in 47 multiple myeloma cell lines against the NCATS MIPE library collection: PCM6_Riken cell viability assay (AID 1919870); further: nearly all actives have a fitted effect of over 30% in size
Method in brief: as §1

[19] = Quantitative High-Throughput drug screen in 47 multiple myeloma cell lines against the NCATS MIPE library collection: MM1R_ATCC cell viability assay (AID 1918981); further: nearly all actives have a fitted effect of over 35% in size
Method in brief: as §1

[20] = Quantitative High-Throughput drug screen in 47 multiple myeloma cell lines against the NCATS MIPE library collection: OCIMY7_PLB cell viability assay (AID 1918987); conditions: OCI-MY7 myeloma viability, CellTiter-Glo ATP, 48 h; viability (% of DMSO): at 45.8 µM (top of the series); further: nearly all actives have a fitted effect of over 65% in size
Method in brief: as §1
Potency means the concentration at half of the fitted maximal effect.

COC1CCC(N(C(=O)C2CCC(C)CC2)c2cc(C3=CCCCC3)sc2C(=O)O)CC1 (stereo not drawn)
inactive: Potency [2] | Potency [3] | Potency [4] | Potency [5] | Potency [7] | Potency [13]
active: Potency [1] 23.5 µM | Potency [6] 11.8 µM | Potency [8] 23.5 µM | Potency [9] 20.9 µM | Potency [10] 14.8 µM | viability (% of DMSO control) [11] 89.9% | Potency [12] 23.5 µM

CC1(C)O[C@H]2C[C@@H]3[C@H]4CCC5=CC(=O)C=C[C@]5(C)[C@@]4(F)[C@@H](O)C[C@]3(C)[C@]2(C(=O)CO)O1
inactive: Potency [2] | Potency [14] | Potency [16] | viability [17] 108% | Potency [7] | Potency [8] | Potency [9] | Potency [11] | Potency [12]
active: Potency [1] 26.4 µM | Potency [3] 0.0132 µM | Potency [4] 0.0132 µM | Potency [15] 0.0118 µM | Potency [18] 0.059 µM | Potency [13] 0.003 µM

Clc1ccc(-c2nc3sccn3c2C=NOCc2ccc(Cl)c(Cl)c2)cc1
inactive: Potency [1] | Potency [2] | Potency [3] | Potency [19] | Potency [15] | Potency [16] | viability [17] 102% | Potency [11] | Potency [12] | Potency [13]

O=C(O)CCC1CCC(c2cc(F)ccc2F)(S(=O)(=O)c2ccc(Cl)cc2)CC1 (stereo not drawn)
inactive: Potency [2] | Potency [19] | Potency [14] | Potency [6] | Potency [12] | Potency [13]
active: Potency [1] 8.33 µM | Potency [3] 1.66 µM | Potency [5] 16.6 µM | Potency [20] 2.64 µM | Potency [7] 6.62 µM | Potency [9] 9.35 µM | Potency [10] 4.69 µM | Potency [18] 13.2 µM

O=c1c(-c2ccc(O)cc2)coc2cc(OC3O[C@H](CO)[C@H](O)[C@H](O)[C@H]3O)cc(O)c12 (stereo partly drawn)
active: Potency [1] 2.09 µM | Potency [3] 4.18 µM | Potency [19] 16.6 µM | Potency [20] 1.48 µM | Potency [6] 1.48 µM | Potency [16] 7.43 µM | Potency [7] 8.33 µM | Potency [8] 1.32 µM | Potency [9] 1.18 µM | Potency [11] 5.9 µM | Potency [12] 9.35 µM | Potency [18] 2.64 µM | Potency [13] 16.6 µM
inactive: Potency [2]

O=c1c(-c2ccc(O)cc2)coc2cc(O[C@@H]3O[C@H](CO)[C@H](O)[C@H](O)[C@H]3O)ccc12
inactive: Potency [1] | Potency [2] | Potency [3] | Potency [14] | Potency [5] | Potency [15] | Potency [16] | viability [17] 171% | Potency [8] | Potency [9] | Potency [12] | Potency [18] | Potency [13]

N#CC1(c2ccc(NC(=O)c3cccnc3NCc3ccncc3)cc2)CCCC1
inactive: Potency [1] | Potency [2] | Potency [3] | Potency [5] | Potency [7]
active: Potency [16] 16.6 µM | Potency [8] 18.7 µM | Potency [9] 20.9 µM | Potency [12] 18.7 µM

COc1ccc(Cc2nccc3cc(OC)c(OC)cc23)cc1OC
active: Potency [2] 18.7 µM | Potency [3] 23.5 µM | Potency [19] 23.5 µM | Potency [14] 8.33 µM | Potency [15] 3.72 µM | Potency [20] 18.7 µM | Potency [6] 16.6 µM | Potency [16] 11.8 µM | Potency [8] 13.2 µM | Potency [9] 14.8 µM
inactive: Potency [1] | Potency [11] | Potency [13]

CC(C)(Cc1ccc2ccccc2c1)NC[C@@H](O)COc1cccc(Cl)c1C#N
active: Potency [3] 16.6 µM
inactive: Potency [1] | Potency [2] | Potency [14] | Potency [15] | viability [17] 126% | Potency [7] | Potency [8] | Potency [9] | Potency [11] | Potency [12] | Potency [18]

C[C@H]1[C@H](NC(=O)C(=NOC(C)(C)C(=O)O)c2csc(N)n2)C(=O)N1S(=O)(=O)O
inactive: Potency [1] | Potency [2] | Potency [19] | Potency [15] | Potency [16] | viability [17] 114% | Potency [11] | Potency [12] | Potency [18] | Potency [13]
active: Potency [3] 14.8 µM | Potency [7] 14.8 µM

CO[C@H]1C=CC=C(C)C(=O)NC2=CC(=O)C(NCCN(C)C)=C(C[C@@H](C)C[C@H](OC)[C@@H](O)[C@@H](C)C=C(C)[C@@H]1OC(N)=O)C2=O
active: Potency [1] 0.059 µM | Potency [2] 0.132 µM | Potency [3] 0.105 µM | Potency [19] 0.0296 µM | Potency [14] 0.0166 µM | Potency [15] 0.0132 µM | Potency [20] 0.0662 µM | Potency [6] 0.0118 µM | Potency [16] 0.0662 µM | Potency [17] 0.372 µM | Potency [7] 0.0662 µM | Potency [8] 0.105 µM | Potency [9] 0.0372 µM | Potency [10] 0.0093 µM | Potency [11] 0.0662 µM | Potency [12] 0.0935 µM | Potency [18] 0.105 µM

O=c1cc(-c2cccc3c2Sc2ccccc2S3)oc(N2CCOCC2)c1
active: Potency [1] 18.7 µM | Potency [3] 18.7 µM | Potency [19] 23.5 µM | Potency [6] 20.9 µM | Potency [17] 18.7 µM | Potency [8] 18.7 µM | Potency [9] 18.7 µM | Potency [12] 18.7 µM | Potency [18] 14.8 µM
inactive: Potency [2]

CC(C)(C)Cn1c(N)nc2ccc(-c3[nH]c(C(C)(C)C)nc3-c3ccc(F)cc3)nc21
inactive: Potency [5]
active: Potency [1] 26.4 µM | Potency [2] 16.6 µM | Potency [3] 16.6 µM | Potency [14] 23.5 µM | Potency [20] 18.7 µM | Potency [6] 16.6 µM | Potency [16] 20.9 µM | Potency [8] 14.8 µM | Potency [10] 16.6 µM | Potency [12] 20.9 µM
